# Test results published in PubChem BioAssay (Tox21).
# Values joined by “and” are separate entries in the source; they are usually repeats but may differ in a detail not shown here. Equal values may be shown once. Unmarked numbers belong to inactive results. Inconclusive results are not listed. A call without a number means that no potency is given here. Active and inactive are the calls of the source. Unless noted, the call rests on the fitted dose curve; in most records, active means well fitted curve in the direction sought with a large enough effect in the repeat runs; inconclusive means weak or mixed curves; inactive means no such curve, though single readings can be large; an effect the other way counts as inactive or inconclusive.
# Assays:
# [1] = Caspase-3/7 induction in HepG2 cells by small molecules, qHTS assay (AID 1346978); further: nearly all actives have a fitted effect of over 15% in size
# Summary of the method: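 Wild-type HepG2 cells (2,000/well) were settled 5 h at 37 C, 5% CO2, then exposed to compounds in DMSO for 17 h. Caspase-3/7 activity was read by luminescence 30 min after adding Caspase-Glo 3/7 reagent at room temperature.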
# [2] = Caspase-3/7 induction in CHO-K1 cells by small molecules, qHTS cell viability counter screen (AID 1346979); further: nearly all actives have a fitted effect of over 35% in size; further: potency means the concentration at half of the fitted maximal effect
# Summary of the method: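 Multiplexed with Caspase-Glo 3/7 in CHO-K1 cells, this counter screen added CellTiter-Fluor after 16hr of compound exposure and recorded fluorescence 1hr later.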
# [3] = Caspase-3/7 induction in CHO-K1 cells by small molecules, qHTS assay (AID 1346980); further: nearly all actives have a fitted effect of over 15% in size
# Summary of the method: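 Wild-type cells were seeded at 1,500 per well and settled 5 hr at 37 C, 5% CO2, then exposed to DMSO-dissolved compounds for 17 hr. Caspase-Glo 3/7 reagent was added, and luminescence was read after 30min at room temperature.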
# [4] = target: Nuclear receptor subfamily 1 group I member 2 (Homo sapiens) (UniProt O75469); assay: Human pregnane X receptor (PXR) small molecule agonists, qHTS assay (AID 1346982); further: nearly all actives have a fitted effect of over 35% in size; further: potency means the concentration at half of the fitted maximal effect
# Nuclear receptor subfamily 1 group I member 2 (Homo sapiens), sequence (O75469 whole entry, looked up): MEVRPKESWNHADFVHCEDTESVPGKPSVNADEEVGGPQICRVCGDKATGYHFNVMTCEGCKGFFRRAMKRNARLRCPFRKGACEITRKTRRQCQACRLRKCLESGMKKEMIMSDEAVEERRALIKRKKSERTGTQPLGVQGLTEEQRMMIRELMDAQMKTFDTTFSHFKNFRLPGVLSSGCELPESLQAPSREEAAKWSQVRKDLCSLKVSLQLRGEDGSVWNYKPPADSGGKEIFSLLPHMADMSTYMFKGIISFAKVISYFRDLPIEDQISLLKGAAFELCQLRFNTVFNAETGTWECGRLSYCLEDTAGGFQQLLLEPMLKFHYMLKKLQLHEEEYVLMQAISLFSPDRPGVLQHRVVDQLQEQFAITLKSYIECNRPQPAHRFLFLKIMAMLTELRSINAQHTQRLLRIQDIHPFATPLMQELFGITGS
# Summary of the method: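 Compound-induced hPXR transactivation of a CYP3A4 luciferase reporter was scored in HepG2 PXR-Luc cells over 24 hr at 37 C, 5% CO2, by luminescence.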
# [5] = target: Nuclear receptor subfamily 1 group I member 2 (Rattus norvegicus) (UniProt Q9R1A7); assay: Rat pregnane X receptor (rPXR) activation by small molecules, qHTS assay (AID 1346983); conditions: rPXR luciferase reporter cells, One-Glo luminescence, 24 h; hits give high values; further: nearly all actives have a fitted effect of over 20% in size
# Nuclear receptor subfamily 1 group I member 2 (Rattus norvegicus), sequence (Q9R1A7 whole entry, looked up): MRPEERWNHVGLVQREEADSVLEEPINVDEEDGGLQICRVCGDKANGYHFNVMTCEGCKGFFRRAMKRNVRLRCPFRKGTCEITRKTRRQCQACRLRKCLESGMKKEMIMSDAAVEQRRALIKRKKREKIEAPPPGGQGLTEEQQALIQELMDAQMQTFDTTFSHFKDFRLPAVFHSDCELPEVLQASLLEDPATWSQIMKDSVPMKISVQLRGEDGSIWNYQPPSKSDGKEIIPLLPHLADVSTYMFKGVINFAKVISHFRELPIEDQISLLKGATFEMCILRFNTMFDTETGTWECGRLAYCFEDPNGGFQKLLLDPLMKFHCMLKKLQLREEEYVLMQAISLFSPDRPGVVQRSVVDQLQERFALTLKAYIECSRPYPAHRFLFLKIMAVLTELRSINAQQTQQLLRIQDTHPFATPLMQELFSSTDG
# Summary of the method: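 Cell-based rPXR luciferase reporter assay, 2,000 cells per well, rested 5hr at 37 C before compound addition in DMSO, then 24 hr at 37 C. One-Glo reagent was added and luminescence read after 30 min at room temperature.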
# [6] = target: Nuclear receptor subfamily 1 group I member 2 (Homo sapiens) (UniProt O75469); assay: CYP3A4 induction through human pregnane X receptor (PXR) by small molecules, qHTS assay (AID 1346984); further: nearly all actives have a fitted effect of over 40% in size
# Summary of the method: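 Readings come from a luciferase reporter: DPX-2 cells, which are HepG2 cotransfected with PXR and a CYP3A4-promoter construct, were exposed to test compounds for 24 h at 37C before One-Glo detection.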
# [7] = target: Nuclear receptor subfamily 1 group I member 2 (Homo sapiens) (UniProt O75469); assay: Human pregnane X receptor (PXR) activation by small molecules, qHTS assay (AID 1346985); further: nearly all actives have a fitted effect of over 40% in size
# Summary of the method: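 DPX-2 cells (HepG2 co-transfected with a PXR response element and a CYP3A4-promoter luciferase construct) were seeded at 2,000 per well, rested 5 hr at 37C, then exposed to DMSO-dissolved compounds for 24 hr. Activation was read as luciferase luminescence.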
# [8] = target: Acetylcholinesterase (Homo sapiens) (UniProt P22303); assay: Acetylcholinesterase (AChE) small molecule antagonists: colormetric cell-based qHTS assay (AID 1347395; calls by dose curve; further: nearly all actives have a fitted effect of over 30% in size; further: potency means the concentration at half of the fitted maximal effect)
# Summary of the method: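 In this cell-based qHTS, attached SH-SY5Y cells were treated with test chemicals for 30 min, after which acetylthiocholine hydrolysis was followed by DTNB colour development over 90 min at 37 C.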
# [9] = target: Acetylcholinesterase (Homo sapiens) (UniProt P22303); assay: Acetylcholinesterase (AChE) small molecule antagonists: enzyme-based qHTS assay (AID 1347397; calls by dose curve; further: nearly all actives have a fitted effect of over 55% in size; further: potency means the concentration at half of the fitted maximal effect); conditions: Potency: AChE enzyme activity inhibition; outcome: AChE enzyme activity inhibition
# Summary of the method: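 Human recombinant acetylcholinesterase; substrate acetylthiocholine; thiocholine quantified with DTNB (colorimetric). Compound preincubation 30 min RT; reaction 10 min RT.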
# [10] = target: Acetylcholinesterase (Homo sapiens) (UniProt P22303); assay: Acetylcholinesterase (AChE) small molecule antagonists: fluorescence cell-based qHTS assay (AID 1347398; calls by dose curve; further: nearly all actives have a fitted effect of over 50% in size; further: potency means the concentration at half of the fitted maximal effect); conditions: Potency: AChE activity; outcome: AChE activity
# Summary of the method: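 Thiocholine generated from acetylthiocholine by SH-SY5Y cell AChE is detected with Thiolite Green (Ex/Em 490/520 nm) after 40 min at room temperature, following 30 min compound pretreatment at 37 C.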
# [11] = target: Acetylcholinesterase (Homo sapiens) (UniProt P22303); assay: Acetylcholinesterase (AChE) small molecule antagonists: enzyme-based qHTS assay with human liver microsomes (AID 1347399; calls by dose curve; further: nearly all actives have a fitted effect of over 60% in size); conditions: Potency: qHTS inhibition; outcome: qHTS inhibition
# Summary of the method: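 Recombinant human AChE (50 mU/mL in the enzyme mix) and human liver microsomes (0.25 mg/mL final) were preincubated with compound and NADPH (0.25 mg/mL final) for 30 min at 37 C. Acetylthiocholine/DTNB was then added; thiocholine was read colorimetrically after 10 min at room temperature.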
# [12] = target: Cytochrome P450 2C19 (Homo sapiens) (UniProt P33261); assay: Cytochrome P450 Family 2 Subfamily C Member 19 (CYP2C19) small molecule antagonists: luciferase reporter qHTS assay (AID 1671197); further: nearly all actives have a fitted effect of over 65% in size; further: potency means the concentration at half of the fitted maximal effect; on activity change, negative = inhibition: series mostly up to about 120 µM
# Cytochrome P450 2C19 (Homo sapiens), sequence (P33261 whole entry, looked up): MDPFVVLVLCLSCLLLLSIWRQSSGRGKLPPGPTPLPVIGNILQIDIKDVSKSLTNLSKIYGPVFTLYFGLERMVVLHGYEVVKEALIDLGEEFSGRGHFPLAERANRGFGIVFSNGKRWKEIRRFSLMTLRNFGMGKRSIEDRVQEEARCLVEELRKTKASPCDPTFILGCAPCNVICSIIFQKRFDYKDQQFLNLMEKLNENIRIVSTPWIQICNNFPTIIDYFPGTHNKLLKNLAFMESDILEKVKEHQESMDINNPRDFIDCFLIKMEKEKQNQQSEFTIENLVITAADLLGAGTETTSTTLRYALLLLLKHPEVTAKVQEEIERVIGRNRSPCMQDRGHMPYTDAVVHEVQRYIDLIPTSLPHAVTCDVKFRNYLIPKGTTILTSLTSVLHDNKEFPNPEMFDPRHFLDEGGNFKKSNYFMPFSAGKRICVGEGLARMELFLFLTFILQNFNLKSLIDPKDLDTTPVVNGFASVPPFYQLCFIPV
# Summary of the method: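 Relative luminescence units recorded 20 min after the detection reagent stopped a 1 h, 37C CYP2C19 reaction on proluciferin substrate, which was started by NADPH regeneration following 10 min room-temperature compound preincubation; ketoconazole positive control.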
# [13] = target: Cytochrome P450 2C9 (Homo sapiens) (UniProt P11712); assay: Cytochrome P450 Family 2 Subfamily C Member 9 (CYP2C9) small molecule antagonists: luciferase reporter qHTS assay (AID 1671198); further: nearly all actives have a fitted effect of over 50% in size; further: potency means the concentration at half of the fitted maximal effect; on activity change, negative = inhibition: series mostly up to about 120 µM
# Cytochrome P450 2C9 (Homo sapiens), sequence (P11712 whole entry, looked up): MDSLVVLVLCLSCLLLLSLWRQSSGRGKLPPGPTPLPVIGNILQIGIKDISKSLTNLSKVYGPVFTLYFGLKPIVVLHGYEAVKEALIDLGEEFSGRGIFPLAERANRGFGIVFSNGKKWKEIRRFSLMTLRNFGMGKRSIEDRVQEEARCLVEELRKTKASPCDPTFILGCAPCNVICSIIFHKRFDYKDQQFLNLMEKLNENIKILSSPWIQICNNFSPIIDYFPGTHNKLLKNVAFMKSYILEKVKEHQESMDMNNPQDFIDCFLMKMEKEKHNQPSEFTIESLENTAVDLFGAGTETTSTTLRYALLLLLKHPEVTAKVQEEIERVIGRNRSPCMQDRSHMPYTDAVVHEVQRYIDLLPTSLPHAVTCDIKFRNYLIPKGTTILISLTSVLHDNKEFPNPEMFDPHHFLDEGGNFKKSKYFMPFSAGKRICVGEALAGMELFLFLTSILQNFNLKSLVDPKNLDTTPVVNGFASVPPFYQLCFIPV
# Summary of the method: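 CYP2C9 activity was measured with a P450-Glo proluciferin substrate. Enzyme–substrate mix was held with compound for 10 min at room temperature, then NADPH regeneration solution was added for 1 h at 37C. Luciferin product was read as luminescence.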
# [14] = target: Cytochrome P450 1A2 (Homo sapiens) (UniProt P05177); assay: Cytochrome P450 Family 1 Subfamily A Member 2 (CYP1A2) small molecule antagonists: luciferase reporter qHTS assay (AID 1671199); further: nearly all actives have a fitted effect of over 50% in size; further: potency means the concentration at half of the fitted maximal effect; on activity change, negative = inhibition: series mostly up to about 120 µM
# Cytochrome P450 1A2 (Homo sapiens), sequence (P05177 whole entry, looked up): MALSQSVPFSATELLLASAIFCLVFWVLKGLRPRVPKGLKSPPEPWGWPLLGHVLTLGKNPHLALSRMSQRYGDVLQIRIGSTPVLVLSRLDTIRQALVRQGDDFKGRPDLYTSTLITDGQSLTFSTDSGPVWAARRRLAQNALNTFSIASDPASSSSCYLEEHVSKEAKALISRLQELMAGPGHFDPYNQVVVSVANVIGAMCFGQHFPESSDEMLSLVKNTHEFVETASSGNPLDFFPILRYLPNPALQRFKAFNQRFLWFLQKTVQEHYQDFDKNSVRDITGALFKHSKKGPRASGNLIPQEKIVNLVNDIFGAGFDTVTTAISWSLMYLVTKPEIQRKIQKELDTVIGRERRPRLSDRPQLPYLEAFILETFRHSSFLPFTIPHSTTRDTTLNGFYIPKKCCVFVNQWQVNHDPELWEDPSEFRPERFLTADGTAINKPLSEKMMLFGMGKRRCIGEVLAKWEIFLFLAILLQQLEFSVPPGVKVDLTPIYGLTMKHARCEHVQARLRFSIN
# Summary of the method: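 Enzymatic CYP1A2 assay, human, luminescent: 10 min compound–enzyme–substrate preincubation, 1 h NADPH-dependent turnover, 20 min detection step, room temperature throughout. Reduced light indicates lower CYP1A2 activity.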
# [15] = target: Voltage-gated inwardly rectifying potassium channel KCNH2 (Homo sapiens) (UniProt Q12809); assay: Human Ether-a-go-go-Related Gene (hERG) channel small molecule antagonists: fluorescence cell-based qHTS assay (AID 1671200);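 further: hERG-expressing U2OS cells given a thallium stimulus after FluxOR II dye loading; series mostly up to about 77 µM; nearly all actives have a fitted effect of over 50% in size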
# Voltage-gated inwardly rectifying potassium channel KCNH2 (Homo sapiens), sequence (Q12809 whole entry, looked up): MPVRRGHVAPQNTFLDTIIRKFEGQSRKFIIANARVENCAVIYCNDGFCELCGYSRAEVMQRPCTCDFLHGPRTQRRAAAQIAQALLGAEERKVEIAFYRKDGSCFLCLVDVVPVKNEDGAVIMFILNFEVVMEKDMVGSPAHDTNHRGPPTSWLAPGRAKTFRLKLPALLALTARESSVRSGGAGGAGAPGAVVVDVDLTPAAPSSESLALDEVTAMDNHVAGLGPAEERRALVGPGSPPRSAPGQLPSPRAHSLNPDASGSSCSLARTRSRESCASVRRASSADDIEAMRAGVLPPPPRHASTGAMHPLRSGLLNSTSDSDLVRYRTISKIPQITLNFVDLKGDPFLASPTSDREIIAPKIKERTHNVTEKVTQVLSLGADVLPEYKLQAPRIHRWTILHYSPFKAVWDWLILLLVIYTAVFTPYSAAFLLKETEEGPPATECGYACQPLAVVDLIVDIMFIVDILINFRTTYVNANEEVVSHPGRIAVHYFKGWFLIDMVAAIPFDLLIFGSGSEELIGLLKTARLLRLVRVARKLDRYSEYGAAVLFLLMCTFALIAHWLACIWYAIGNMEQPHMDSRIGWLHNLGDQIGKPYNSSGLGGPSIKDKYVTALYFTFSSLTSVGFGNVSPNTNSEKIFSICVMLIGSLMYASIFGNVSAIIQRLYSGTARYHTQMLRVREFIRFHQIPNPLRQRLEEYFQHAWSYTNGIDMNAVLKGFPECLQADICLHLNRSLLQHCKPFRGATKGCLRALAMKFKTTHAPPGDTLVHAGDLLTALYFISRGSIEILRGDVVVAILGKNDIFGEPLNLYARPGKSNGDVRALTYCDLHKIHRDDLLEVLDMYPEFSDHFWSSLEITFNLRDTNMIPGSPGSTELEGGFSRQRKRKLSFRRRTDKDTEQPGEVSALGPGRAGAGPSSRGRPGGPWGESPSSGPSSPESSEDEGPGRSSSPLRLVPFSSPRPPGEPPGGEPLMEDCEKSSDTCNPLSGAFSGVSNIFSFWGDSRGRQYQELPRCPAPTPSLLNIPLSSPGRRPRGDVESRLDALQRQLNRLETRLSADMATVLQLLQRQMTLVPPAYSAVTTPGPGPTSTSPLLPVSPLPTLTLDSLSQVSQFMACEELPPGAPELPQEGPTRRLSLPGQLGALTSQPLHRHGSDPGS
# Summary of the method: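 Cell line hERG-U2OS; dye FluxOR II, 1 h RT dark; Tl+ stimulus; ex 480/em 540 nm, read each second for 2 min.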
# [16] = Caspase-3/7 induction in HepG2 cells by small molecules, qHTS cell viability counter screen (AID 1346981); further: nearly all actives have a fitted effect of over 30% in size; further: potency means the concentration at half of the fitted maximal effect; on activity change, negative = cytotoxicity: series mostly up to about 92 µM
# Summary of the method: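 Viability determined by CellTiter-Fluor fluorescence in HepG2 wells also used for the luminescent Caspase-Glo 3/7 read. Compounds were present for 16 hr at 37 C, 5% CO2 before reagent addition.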
# [17] = target: Cytochrome P450 2D6 (Homo sapiens) (UniProt P10635); assay: Cytochrome P450 Family 2 Subfamily D Member 6 (CYP2D6) small molecule antagonists: luciferase reporter qHTS assay (AID 1671196); further: nearly all actives have a fitted effect of over 50% in size; further: potency means the concentration at half of the fitted maximal effect; on activity change, negative = inhibition: series mostly up to about 120 µM
# Cytochrome P450 2D6 (Homo sapiens), sequence (P10635 whole entry, looked up): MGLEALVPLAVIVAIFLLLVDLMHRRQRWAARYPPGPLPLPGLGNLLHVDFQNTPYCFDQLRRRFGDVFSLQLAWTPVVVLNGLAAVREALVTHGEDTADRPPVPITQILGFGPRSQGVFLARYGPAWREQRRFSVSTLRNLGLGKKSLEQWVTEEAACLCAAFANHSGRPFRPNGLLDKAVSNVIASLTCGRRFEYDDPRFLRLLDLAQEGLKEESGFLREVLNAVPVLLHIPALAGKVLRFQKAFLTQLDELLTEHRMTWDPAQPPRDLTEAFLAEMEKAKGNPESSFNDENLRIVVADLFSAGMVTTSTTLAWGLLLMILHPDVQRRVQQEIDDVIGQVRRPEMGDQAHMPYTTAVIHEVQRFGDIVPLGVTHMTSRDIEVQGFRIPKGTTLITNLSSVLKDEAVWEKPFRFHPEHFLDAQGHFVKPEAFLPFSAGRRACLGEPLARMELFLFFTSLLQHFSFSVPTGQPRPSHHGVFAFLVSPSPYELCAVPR
# Summary of the method: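 Each well received CYP2D6 with its proluciferin substrate and chemical, sat 10 min, then got NADPH regeneration solution for 1 h at room temperature. Luminescence in RLU served as the activity measure.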
# [18] = target: Cytochrome P450 3A4 (Homo sapiens) (UniProt P08684); assay: Cytochrome P450 Family 3 Subfamily A Member 4 (CYP3A4) small molecule antagonists: luciferase reporter qHTS assay (AID 1671201); further: nearly all actives have a fitted effect of over 50% in size; further: potency means the concentration at half of the fitted maximal effect; on activity change, negative = inhibition: series mostly up to about 120 µM
# Cytochrome P450 3A4 (Homo sapiens), sequence (P08684 whole entry, looked up): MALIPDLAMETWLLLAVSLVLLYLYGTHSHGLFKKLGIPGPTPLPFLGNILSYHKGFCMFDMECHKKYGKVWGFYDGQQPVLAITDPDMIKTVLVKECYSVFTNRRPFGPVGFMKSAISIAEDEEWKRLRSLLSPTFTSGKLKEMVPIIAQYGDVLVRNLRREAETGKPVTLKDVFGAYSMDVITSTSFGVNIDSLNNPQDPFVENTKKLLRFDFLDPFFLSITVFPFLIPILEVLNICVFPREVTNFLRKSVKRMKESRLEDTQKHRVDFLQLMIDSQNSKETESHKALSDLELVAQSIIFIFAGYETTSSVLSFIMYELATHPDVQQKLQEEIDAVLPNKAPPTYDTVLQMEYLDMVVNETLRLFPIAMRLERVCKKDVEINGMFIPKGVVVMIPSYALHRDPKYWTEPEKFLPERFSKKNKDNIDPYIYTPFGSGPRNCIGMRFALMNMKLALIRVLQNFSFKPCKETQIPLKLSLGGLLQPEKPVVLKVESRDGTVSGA
# Summary of the method: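 Room-temperature assay throughout: 10 min compound–enzyme/substrate preincubation, 1 h reaction after NADPH regeneration solution, 20 min detection. Luciferin formed from proluciferin substrate is quantified by luminescence.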
structure (smiles),measurement,setting,value
Cc1ccc(-c2nc3ccc(C)cn3c2CC(=O)N(C)C)cc1,outcome,[1],inactive
same,Potency,[2],inactive
same,outcome,[3],inactive
same,Potency,[4],23.7 µM (active)
same,max activation,[5],1.42%
same,Potency,[6],inactive
same,Potency,[7],inactive
same,Potency,[8],inactive
same,Potency,[9],inactive
same,Potency,[10],inactive
same,Potency,[11],inactive
same,Potency,[12],inactive
same,Potency,[13],inactive
same,Potency,[14],27.5 µM (active)
same,Potency,[15],inactive
ClC(Cl)(Cl)Cl,outcome,[1],inactive
same,Potency,[2],inactive
same,Potency,[16],inactive
same,Potency,[4],inactive
same,max activation,[5],-2.8%
same,Potency,[6],inactive
same,Potency,[7],inactive
same,Potency,[8],inactive
same,Potency,[9],inactive
same,Potency,[10],inactive
same,Potency,[11],inactive
same,Potency,[17],inactive
same,Potency,[12],inactive
same,Potency,[13],inactive
same,Potency,[15],inactive
same,Potency,[18],inactive
NNC(N)=O,outcome,[1],inactive
same,Potency,[2],inactive
same,outcome,[3],inactive
same,Potency,[16],inactive
same,Potency,[9],inactive
same,Potency,[10],inactive
same,Potency,[11],inactive
same,Potency,[12],inactive
same,Potency,[14],36.5 µM (active)
same,Potency,[15],inactive
same,Potency,[18],inactive
N#CC(Br)(Br)C(N)=O,outcome,[1],inactive
same,Potency,[2],61.1 µM (active)
same,outcome,[3],inactive
same,Potency,[16],inactive
same,Potency,[17],71 µM (active)
same,Potency,[14],inactive
same,Potency,[15],inactive
same,Potency,[18],inactive
COP(=O)(OC)O/C(C)=C/C(=O)N(C)C,outcome,[1],inactive
same,Potency,[2],inactive
same,outcome,[3],inactive
same,Potency,[16],inactive
same,Potency,[8],40.2 µM (active)
same,Potency,[9],63.7 µM (active)
same,Potency,[10],14.3 µM (active)
same,Potency,[11],inactive
same,Potency,[17],inactive
same,Potency,[12],inactive
same,Potency,[15],inactive
same,Potency,[18],inactive
O=C(NC(=O)c1c(F)cccc1F)Nc1cc(Cl)c(F)c(Cl)c1F,outcome,[1],inactive
same,Potency,[2],inactive
same,outcome,[3],inactive
same,Potency,[16],inactive
same,Potency,[9],inactive
same,Potency,[10],inactive
same,Potency,[11],inactive
same,Potency,[17],inactive
same,Potency,[12],69.2 µM (active)
same,Potency,[14],30.9 µM (active)
same,Potency,[15],inactive
same,Potency,[18],inactive
COc1ccc(C=O)cc1O,outcome,[1],inactive
same,Potency,[2],inactive
same,outcome,[3],inactive
same,Potency,[16],inactive
same,Potency,[8],inactive
same,Potency,[9],inactive
same,Potency,[10],inactive
same,Potency,[11],inactive
same,Potency,[17],inactive
same,Potency,[13],inactive
same,Potency,[15],inactive
same,Potency,[18],inactive
CC(=O)OCC1=C(C(=O)O)N2C(=O)[C@@H](N)[C@H]2SC1,caspase activation,[1],0.281% [at 19 µM]
same,"activity change, negative = cytotoxicity",[2],0.401% [at 19 µM]
same,"activity change, negative = cytotoxicity",[16],-1.33% [at 19 µM]
same,activation,[4],-3.67% [at 19 µM]
same,max activation,[5],4.87%
same,Potency,[6],inactive
same,Potency,[7],inactive
same,"activity, negative = inhibition",[8],1.78% [at 23.6 µM]
same,"activity change, negative = inhibition",[9],-2.73% [at 23.6 µM]
same,"activity change, negative = inhibition",[10],-12.7% [at 23.8 µM]
same,"activity change, negative = inhibition",[11],-11.4% [at 23.6 µM]
same,Potency,[12],15.1 µM (active)
same,Potency,[14],12 µM (active)
same,"activity change, negative = inhibition",[15],0.177% [at 15.8 µM]
same,"activity change, negative = inhibition",[18],-8.01% [at 23.6 µM]
CCCCCCC1CCOC1=O (configuration not stated),outcome,[1],inactive
same,Potency,[2],inactive
same,Potency,[16],inactive
same,Potency,[4],inactive
same,Potency,[8],inactive
same,Potency,[9],inactive
same,Potency,[10],inactive
same,Potency,[11],inactive
same,Potency,[17],inactive
same,Potency,[12],39.9 µM (active)
same,Potency,[13],inactive
same,Potency,[15],inactive
same,Potency,[18],inactive
C=C1CC[C@@]2(O)[C@H]3Cc4ccc(O)c5c4[C@@]2(CCN3CC2CC2)[C@H]1O5,outcome,[1],inactive
same,Potency,[2],inactive
same,Potency,[16],inactive
same,Potency,[4],inactive
same,max activation,[5],0.729%
same,Potency,[6],inactive
same,Potency,[7],inactive
same,Potency,[8],inactive
same,Potency,[9],inactive
same,Potency,[10],inactive
same,Potency,[11],inactive
same,Potency,[17],2.19 µM (active)
same,Potency,[12],inactive
same,Potency,[13],inactive
same,Potency,[14],inactive
same,Potency,[18],inactive
C[C@H]1CCCC(=O)CCC/C=C/c2cc(O)cc(O)c2C(=O)O1,outcome,[1],inactive
same,Potency,[2],46.8 µM (active) and 22.4 µM (active)
same,outcome,[3],inactive
same,Potency,[16],46.8 µM (active) and 22.4 µM (active)
same,Potency,[8],inactive
same,Potency,[10],inactive
same,Potency,[11],inactive
same,Potency,[17],54.3 µM (active)
same,Potency,[12],17.2 µM (active) and 29.2 µM (active)
same,Potency,[13],4.84 µM (active) and 7.34 µM (active)
same,Potency,[14],21.6 µM (active) and 13.1 µM (active)
same,Potency,[15],inactive
same,Potency,[18],122 nM (active) and 184 nM (active)
O=P(O)(O)CN(CP(=O)(O)O)CP(=O)(O)O,outcome,[1],inactive
same,Potency,[2],inactive
same,outcome,[3],inactive
same,Potency,[16],inactive
same,Potency,[8],inactive
same,Potency,[10],inactive
same,Potency,[11],inactive
same,Potency,[17],inactive
same,Potency,[12],inactive
same,Potency,[13],inactive
same,Potency,[14],inactive
same,Potency,[18],inactive
C=CC(=O)OCCN(C)C,outcome,[1],inactive
same,Potency,[2],inactive
same,outcome,[3],inactive
same,Potency,[16],inactive
same,Potency,[8],inactive
same,Potency,[9],inactive
same,Potency,[10],inactive
same,Potency,[11],inactive
same,Potency,[17],inactive
same,Potency,[13],inactive
same,Potency,[14],inactive
same,Potency,[18],inactive
